# NS1 function inh = inhibitors of influenza NS1 protein function; Potency, µM (top dose mostly 46.1 µM), inactives show at the highest dose activity, positive = more growth; actives 0.4% (n = 270,000); also: potency is read from the fitted curve at half-maximal effect; actives are rising curves; nearly all actives have a fitted effect of over 50% in size
#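 Read-out: OD600 growth recovery of NS1-expressing budding yeast. Cells grown overnight at 30C in -URA glucose medium, washed, resuspended and diluted 1:100 in 2% galactose assay medium, pH 6.0. Same strain lacking NS1 served as positive control.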
# Shiga toxin inh = inhibitors of Shiga toxin in Vero cells. Vero cells, Shiga toxin protein synthesis inhibition reporter. actives 9.2% (n = 290,000). inhibition, % at 38.7 µM. AID 2315; in the data active = inhibition mostly above about 28%, no sharp cut-off; inactive = mostly below about 43%; also: 0% is about no effect
# Pf growth 96h = P. falciparum growth inhibition at 96 hours; actives 6.9% (n = 320,000); Potency, µM (top dose mostly 28.7 µM), without a hit: at the top dose activity change, negative = inhibition, most hits filed as inhibitors; P. falciparum luciferase reporter growth, 96 h; AID 504834; active = well fitted inhibition curve with a large enough effect; inconclusive = small, poorly fitted or top-dose-only effect, or another doubt; inactive = no such curve, though single readings can be large or run the other way; also: potency is read from the fitted curve at half-maximal effect; % is scaled to controls: 0 for no effect and ±100 for the full control effect
#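 Readout is luminescence from an integrated firefly luciferase in P. falciparum. Red cells, 2% hematocrit and 0.05% parasitemia final, were cultured with compound through two parasite generations (96 hours) at 37 C, 5% CO2.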
# SARS PLpro yeast = SARS-CoV PLP inhibition in yeast. actives 0.19% (n = 330,000). AID 485353. S. cerevisiae expressing SARS-CoV PLpro, growth rescue. Potency, µM (highest dose often 32.9 µM), without a hit: at the highest dose activity, positive = growth rescue, hits mostly activators; also: potency is read from the fitted curve at half-maximal effect; 0% is about no effect; nearly all actives have a fitted effect of over 55% in size
# Pf growth 48h = P. falciparum growth inhibition at 48 hours (one generation); P. falciparum luciferase growth in erythrocytes, 48 h; Potency, µM (highest dose often 28.7 µM), without a hit: at the highest dose activity change, negative = inhibition, actives largely listed as inhibitors; actives 5.9% (n = 310,000); AID 504832; active = well fitted inhibition curve with a large enough effect; inconclusive = small, poorly fitted or top-dose-only effect, or another doubt; inactive = no such curve, though single readings can be large or run the other way; also: potency is read from the fitted curve at half-maximal effect; % is scaled to controls: 0 for no effect and ±100 for the full control effect
#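 Firefly luciferase activity from engineered P. falciparum reports growth; inhibitors lower the luminescent signal. Cultures contained 2% hematocrit erythrocytes at 0.1% final parasitemia.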
# Cycloheximide cs = counter-screen for Shiga toxin inhibitors: cycloheximide protein synthesis inhibition; actives 12% (n = 300,000); AID 2314; cell reporter, cycloheximide protein synthesis inhibition counterscreen; max response, %; in the data active = max response mostly above about 13%, no sharp cut-off; inactive = mostly below about 14%; also: read at 38.3 µM for the half of the compounds with a filed dose; 0% is about no effect
# * hit, by the source's call; ? = inconclusive; nt = no result shown; [ ] = remark or other dose. Rows were chosen to be rich in hits. Some 21% of all compounds tested hit in one or more screens of this group. Unless noted, calls follow the shape of the full dose curve.
SMILES,NS1 function inh,Shiga toxin inh,Pf growth 96h,SARS PLpro yeast,Pf growth 48h,Cycloheximide cs
COC(=O)Cc1c(O)ccn(CCc2c[nH]c3ccccc23)c1=O,-3.1%,-1.2,30.6%,0.4%,16.0%,-5.4
Oc1oc(-c2ccc(Br)cc2)nc1/C=N/c1ccccn1,nt,120.0*,52.1%,-0.3%,89.7%,54.1*
COc1cc(CNc2ccc3[nH]c(=O)[nH]c3c2)ccc1OCc1ccccc1Cl,15.3%,29.5,50.2%,-0.2%,-21.0%,14.0
CCCCSc1nc2c(cc1C#N)CCC2,-4.7%,25.2,?,2.8%,?,12.4*
CCOC(=O)N1CCC(NC(=O)c2oc3c(F)cccc3c2C)CC1,4.5%,62.2*,-0.3%,2.9%,44.5%,64.6*
COc1cccc(C(=O)NCC(c2ccco2)N2CCc3ccccc3C2)c1 (stereo not drawn),nt,nt,-21.3%,2.8%,?,nt
COc1ccc(NC(=O)c2coc(C)c2)cc1,0.3%,54.0*,22.3%,-1.8%,62.3%,29.2*
COc1ccc2c(C=O)c[nH]c2c1,0.4%,-6.9,8.28µM*,-7.6%,3.3%,-1.8
COc1ccc2c(c1)c(/C=C/c1cc[n+](C)cc1)cn2C,-1.8%,-6.6,0.37µM*,1.0%,1.17µM*,-3.3
O=C(/C=C/c1ccccc1)c1ccc(NC2=NCCCS2)cc1,-24.2%,30.0*,-23.8%,-23.8%,27.0%,25.8*
Nc1nonc1C(=O)N/N=C/c1ccc(-c2cccc([N+](=O)[O-])c2)o1,-5.3%,-4.8,0.2%,1.2%,nt,-5.9
CC(C)NCC(O)COC1CCC(C(C)(C)C)CC1 (stereo not drawn),nt,-3.9,?,-11.3%,?,-1.1
COc1cccc(NC(=O)CSC(N)=O)c1,?,35.7*,-29.6%,-9.3%,?,17.6
Cc1cccc(-c2noc(-c3ccc(Cl)cc3[N+](=O)[O-])n2)c1,4.1%,81.7*,-0.3%,0.9%,71.8%,42.1*
Cc1ccccc1OCCC(=O)OCC(=O)NCCc1ccccc1,nt,nt,20.7%,-5.1%,-0.3%,nt
CCCCn1c(C)cc(C)c(S(=O)(=O)c2ccccc2C)c1=O,4.9%,-7.0,14.7µM*,-15.2%,nt,-6.2
COc1ccc(/C=C/C(=O)N2CCN(S(=O)(=O)c3ccccc3Br)CC2)cc1OC,nt,nt,nt,-9.3%,nt,nt
O=[N+]([O-])c1ccc(S(=O)(=O)Nc2nnc(C(F)(F)F)s2)cc1,8.7%,28.6,10.4µM*,-1.4%,22.3%,-1.3
CN(c1ccc(C(=O)NCCSC(C)(C)C)cc1)S(C)(=O)=O,5.8%,139.5*,nt,2.8%,144.6%,37.3*
COc1cc2c(cc1OC)C(c1cccc([N+](=O)[O-])c1)N(C(=O)c1ccccc1C(=O)O)CC2 (stereo not drawn),4.1%,-14.2,18.8%,-0.6%,?,-0.6
CCOC(=O)C1=C(C)N=c2s/c(=C\c3cccn3C)c(=O)n2C1c1cccc(OC)c1OC (stereo not drawn),-42.5%,16.7,?,-0.9%,2.08µM*,1.1
COc1ccc(/C=N/NC(=O)c2ccc(N(C)S(=O)(=O)c3ccccc3)cc2)cc1,nt,37.6,36.3%,3.7%,?,12.7
CC(=O)c1cccc(OCc2cc(C(=O)N(C)CCc3ccccn3)no2)c1,-0.1%,36.9,?,-1.5%,-0.7%,15.2*
CNCc1ccc(OCc2ccccc2)c(OC)c1,-1.2%,26.5,6.8%,0.6%,14.0%,28.5*
Cc1nnc(NC(=O)C2=COCCO2)s1,nt,nt,32.4%,-3.2%,36.2%,nt
SMILES,NS1 function inh,Shiga toxin inh,Pf growth 96h,SARS PLpro yeast,Pf growth 48h,Cycloheximide cs
OC(COC(c1ccc(Cl)cc1)c1ccc(Cl)cc1)CN1CCc2ccccc2C1 (stereo not drawn),-39.4%,18.5,2.62µM*,-37.2%,?,-2.6
O=C(CNS(=O)(=O)c1ccccc1)N1CCc2ccccc2C1,0.3%,nt,6.6%,nt,42.0%,34.8*
Cc1ccc(C(=O)NCCc2ccccc2)cc1,-15.1%,-1.7,-58.4%,-14.3%,184.0%,-2.1
CC(Sc1nncn1C)C(=O)Nc1nnc(-c2ccccc2)s1 (stereo not drawn),8.7%,45.9*,14.7%,-3.9%,25.9%,23.3*
O=C(O)C(Cc1cc(Cl)ccc1Cl)Sc1nc2ccccc2[nH]1 (stereo not drawn),-1.9%,8.0,0.0%,1.5%,46.9%,-0.9
O=S(=O)(c1cccs1)N1CN(Cc2ccc(Cl)cc2)c2nc3ccccc3nc21,-3.3%,10.1,?,3.9%,?,14.6*
Cc1ccc2oc(=O)n(CCCOc3ccccc3)c2c1,-48.5%,103.6*,79.7%,-5.1%,45.9%,34.9*
COc1ccc(S(=O)(=O)N2CCCCCC2)cc1C(=O)NCc1cccs1,nt,nt,?,-0.6%,14.7µM*,nt
CCN(CCn1cccn1)Cc1cn[nH]c1-c1ccc(-c2ccccc2)cc1,4.0%,42.3,-1.6%,-1.8%,2.94µM*,11.1
Cc1ccc(C)c(CN2C(=O)c3ccccc3S(=O)c3ccc(C(=O)N4CCN(c5ccccn5)CC4)cc32)c1 (stereo not drawn),nt,1.3,?,2.4%,11.7µM*,10.1
Cc1ccn2c(C=O)c(-c3ccc(F)cc3)c(C=O)c2c1,nt,47.3,?,-1.9%,8.8%,27.5*
Cn1cc(/C=C/C(=O)N2CCCC(C(=O)c3ccc(C(C)(C)C)cc3)C2)cn1 (stereo not drawn),-1.1%,17.9,19.5%,0.0%,-18.9%,9.4
Cc1ccccc1C(=O)NC(=S)Nc1cccc(NC(=O)C(C)C)c1,5.7%,41.6,22.6%,0.2%,13.6%,27.4*
COC(=O)c1cc(CN2CCN(c3ccccc3C)CC2)ccc1O,1.8%,-3.1,?,3.4%,nt,-4.3
CC1=C(C(=O)Nc2ccccc2)C(c2ccc(C)o2)n2ncnc2N1 (stereo not drawn),-3.1%,-1.2,0.6%,6.3%,nt,-0.7
CCN1C(=O)[C@@H]2[C@@H](c3ccc(SC4CCCCC4)c(OC)c3)N3CCC[C@@]3(C(=O)OC)[C@@H]2C1=O,nt,nt,?,-23.8%,8.28µM*,nt
O=C(CSc1ncccn1)NCc1ccc(F)cc1,2.7%,40.6,-17.6%,-10.2%,59.4%,19.3
COc1ccc(S(=O)(=O)N(C)C[C@H]2Oc3c(NC(=O)NC4CCCCC4)cccc3C(=O)N([C@H](C)CO)C[C@@H]2C)cc1,nt,nt,nt,0.7%,nt,nt
CCOC(=O)CN(C(=O)CSc1nnc(CNc2ccc(C)cc2C)n1CC)c1ccccc1,-7.9%,-10.8,9.28µM*,2.8%,?,5.9
CCCn1c(=N)c(C(=O)NCc2ccc3c(c2)OCO3)cc2c(=O)n3cccc(C)c3nc21,-11.2%,-4.7,8.1%,4.9%,1.04µM*,-2.7
O=C(NCc1cccs1)c1ccc([N+](=O)[O-])cc1,7.3%,-12.2,?,-11.5%,12.4%,9.6
CC(=O)NC(Cc1ccc(F)cc1)C(=O)NC1CCN(C(=O)Nc2ccccc2C)CC1 (stereo not drawn),5.2%,-19.6,21.7%,13.7%,-22.9%,1.8
CC(C)c1cc(C(=O)Nc2cccc(C(F)(F)F)c2)no1,-4.0%,121.5*,?,-10.4%,nt,49.7*

# Compound activity as filed in PubChem BioAssay.
